According to PubChem BioAssay AID1159580 (chemical genetic matrix, 2015):
“And” between values parts separate entries of the source, which are not always exact repeats. Identical values can stand only once. About 2,000 (36%) of roughly 5,500 compounds were called active. Another 18% or so got no clear call; they are omitted. Rule as the data show it: active = normalized growth mostly below about 0.91 (no sharp cut-off); inconclusive = no clear call, values can overlap the other calls; inactive = mostly above about 0.92. The list shows a part of the results.

Experiment: chemical genetic growth profiling, strain panel (AID 1159580);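 also: tested at 20 µM; growth read once vehicle control cultures reached saturation at 30 °C; 1 = growth at the plate median or of vehicle wells; lower values mean less growth of the strain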
Conditions: S. cerevisiae deletion strains, growth OD

Measured: normalized growth

CC(=O)O[C@H]1C[C@@H](OC(C)=O)C(C)(C)C2CC(=O)[C@]3(C)C(CC[C@@]4(C)[C@H](C(=O)O)OC(=O)C5OC543)[C@]21C (stereo partly specified)
inactive: locus YAL021C, strain ccr4, active compounds read low 0.96 | locus YAL026C, strain drs2, active compounds read low 0.98 | locus YAL030W, strain snc1, active compounds read low 1.02 | locus YBL061C, strain skt5, active compounds read low 0.995 | locus YBR009C, strain hhf1, active compounds read low 0.988 | locus YBR021W, strain FUR4, active compounds read low 1.03 | locus YBR023C, strain chs3, active compounds read low 1.01 | locus YBR171W, strain sec66, active compounds read low 0.984 | locus YBR229C, strain ROT2, active compounds read low 0.964 | locus YBR231C, strain swc5, active compounds read low 0.988 | locus YBR279W, strain paf1, active compounds read low 1.01 | locus YCL011C, strain gbp2, active compounds read low 0.982 | locus YCL016C, strain dcc1, active compounds read low 0.974 | locus YCL029C, strain bik1, active compounds read low 0.979 | locus YCL061C, strain MRC1, active compounds read low 0.987 | locus YCL069W, strain vba3, active compounds read low 0.991 | locus YCR088W, strain abp1, active compounds read low 1 | locus YDL005C, strain med2, active compounds read low 0.966 | locus YDL035C, strain GPR1, active compounds read low 0.977 | locus YDL040C, strain nat1, active compounds read low 0.995 | locus YDL074C, strain BRE1, active compounds read low 1.04 | locus YDL101C, strain DUN1, active compounds read low 0.991 | locus YDL134C, strain PPH21, active compounds read low 1.05 | locus YDL185W, strain tfp1, active compounds read low 0.965 | locus YDL192W, strain arf1, active compounds read low 0.968 | locus YDR001C, strain nth1, active compounds read low 0.994 | locus YDR069C, strain doa4, active compounds read low 0.994 | locus YDR101C, strain arx1, active compounds read low 0.983 | locus YDR137W, strain rgp1, active compounds read low 0.991 | locus YDR159W, strain sac3, active compounds read low 1.03 | locus YDR162C, strain NBP2, active compounds read low 1.01 | locus YDR195W, strain ref2 0.936 | locus YDR297W, strain sur2, active compounds read low 0.993 | locus YDR318W, strain mcm21, active compounds read low 0.987 | locus YDR334W, strain swr1, active compounds read low 0.976 | locus YDR335W, strain msn5, active compounds read low 0.987 | locus YDR388W, active compounds read low 0.989 | locus YDR392W, strain spt3, active compounds read low 1 | locus YDR502C, strain sam2, active compounds read low 1.02 | locus YEL003W, strain gim4, active compounds read low 0.994 | locus YEL037C, strain rad23, active compounds read low 0.995 | locus YEL061C, strain CIN8 (second series), active compounds read low 0.993 | locus YEL061C, strain CIN8, active compounds read low 0.979 | locus YER015W, strain faa2, active compounds read low 0.987 | locus YER016W, strain bim1, active compounds read low 0.987 | locus YER110C, active compounds read low 0.979 | locus YER111C, strain swi4, active compounds read low 0.987 | locus YER155C, strain BEM2 (second series), active compounds read low 0.992 | locus YER155C, strain BEM2, active compounds read low 0.996 | locus YER167W, strain BCK2, active compounds read low 0.988 | locus YFR010W, strain ubp6, active compounds read low 1.02 | locus YGL078C, strain dbp3, active compounds read low 1.02 | locus YGL086W, strain mad1, active compounds read low 1 | locus YGL167C, strain pmr1, active compounds read low 0.993 | locus YGL173C, strain kem1, active compounds read low 0.997 | locus YGL227W, strain vid30, active compounds read low 0.993 | locus YGL240W, strain doc1, active compounds read low 0.974 | locus YGL248W, strain PDE1, active compounds read low 1.01 | locus YGL253W, strain hxk2, active compounds read low 0.988 | locus YGR135W, strain pre9, active compounds read low 1.06 | locus YGR252W, strain gcn5, active compounds read low 1.07 | locus YHR013C, strain ard1, active compounds read low 0.97 | locus YHR027C, strain rpn1, active compounds read low 0.988 | locus YHR030C, strain SLT2, active compounds read low 0.981 and 1.01 | locus YHR079C, strain IRE1 (second series), active compounds read low 0.983 | locus YHR079C, strain IRE1, active compounds read low 1.03 | locus YHR094C, strain hxt1, active compounds read low 0.992 | locus YHR129C, strain ARP1, active compounds read low 0.987 | locus YHR142W, strain chs7, active compounds read low 0.98 | locus YHR200W, strain rpn10, active compounds read low 1.02 | locus YIL066C, strain RNR3, active compounds read low 0.957 | locus YIL073C, strain SPO22, active compounds read low 0.996 | locus YIL125W, strain kgd1, active compounds read low 0.992 | locus YIR030C, strain dcg1, active compounds read low 0.986 | locus YJL092W, strain hpr5, active compounds read low 0.994 | locus YJL095W, strain BCK1 (second series), active compounds read low 0.983 | locus YJL095W, strain BCK1, active compounds read low 1.08 and 1.01 | locus YJL115W, strain asf1, active compounds read low 0.978 | locus YJL129C, strain trk1, active compounds read low 0.987 | locus YJL134W, strain LCB3, active compounds read low 0.978 | locus YJL154C, strain vps35, active compounds read low 0.978 | locus YJL164C, strain tpk1, active compounds read low 1.02 | locus YJL166W, strain qcr8, active compounds read low 0.977 | locus YJL168C, strain set2, active compounds read low 0.996 | locus YJL187C, strain SWE1 (second series), active compounds read low 1.01 | locus YJL187C, strain SWE1, active compounds read low 0.984
